Measurements from PubChem BioAssay (Tox21).
Records with an inconclusive call do not appear. Calls of active or inactive are those of the source. Unless noted, the call rests on the fitted dose curve.

Tests used:
[1] = qHTS assay to identify small molecule agonists of the sonic hedgehog signaling (Shh) pathway (AID 1259368);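 further: NIH/3T3-derived 3T3Gli1-Luc cells carrying a stable Gli1-driven firefly luciferase reporter; series mostly up to about 92 µM; nearly all actives have a fitted effect of over 15% in size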
Procedure, shortened: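 Steps: seed 3T3 Gli1-Luc cells, incubate 4 hr at 37 C, pin-transfer compounds in DMSO alongside a positive control, incubate 24 hr, add luciferase detection reagent, wait 30 min at room temperature, read luminescence.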

[2] = qHTS assay to identify small molecule antagonists of the sonic hedgehog signaling (Shh) pathway (AID 1259369); further: nearly all actives have a fitted effect of over 45% in size
Procedure, shortened: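 Inhibition of Shh signalling is measured as reduced Gli1-response-element firefly luciferase output in an NIH/3T3-derived stable reporter clone stimulated with conditioned medium for 24hr.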

[3] = target: Estrogen receptor beta (Homo sapiens) (UniProt Q92731); test: qHTS assay to identify small molecule agonists of the estrogen receptor beta (ER-beta) signaling pathway (AID 1259377; active means well fitted activation curve with a large enough effect in the signal ratio in the repeat runs, not every such curve was filed as active; the % refers to the signal ratio)
Chain of Estrogen receptor beta (Homo sapiens) (Q92731 whole entry, looked up): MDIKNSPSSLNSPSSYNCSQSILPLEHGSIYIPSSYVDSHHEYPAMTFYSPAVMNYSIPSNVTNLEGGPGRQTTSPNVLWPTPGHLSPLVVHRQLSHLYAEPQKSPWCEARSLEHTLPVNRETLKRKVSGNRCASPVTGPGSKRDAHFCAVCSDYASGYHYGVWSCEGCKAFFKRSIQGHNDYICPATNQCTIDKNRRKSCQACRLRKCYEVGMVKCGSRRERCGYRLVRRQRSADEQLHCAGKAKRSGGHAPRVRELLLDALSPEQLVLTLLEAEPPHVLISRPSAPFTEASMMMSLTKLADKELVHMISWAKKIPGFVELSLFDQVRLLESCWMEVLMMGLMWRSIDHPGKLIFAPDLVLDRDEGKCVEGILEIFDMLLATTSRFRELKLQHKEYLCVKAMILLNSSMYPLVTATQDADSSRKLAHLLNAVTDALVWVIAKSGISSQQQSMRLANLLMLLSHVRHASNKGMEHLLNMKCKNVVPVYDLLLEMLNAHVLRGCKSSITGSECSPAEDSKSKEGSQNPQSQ
Procedure, shortened: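 ER-beta-UAS-bla HEK293T (GripTite) cells carrying a UAS-driven beta-lactamase reporter, in medium with 2% charcoal-stripped FBS, were exposed to compounds for 16 hr at 37C; LiveBLAzer B/G FRET substrate was then added and fluorescence read after 2 hours at room temperature.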

[4] = target: Estrogen receptor beta (Homo sapiens) (UniProt Q92731); test: qHTS assay to identify small molecule antagonists of the estrogen receptor beta (ER-beta) signaling pathway (AID 1259378; active means well fitted inhibition curve with a large enough effect in the signal ratio in the repeat runs, not every such curve was filed as active; the % refers to the signal ratio)
Procedure, shortened: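 ER-beta-UAS-bla HEK293T (GripTite) cells in 2% charcoal-stripped FBS medium were preincubated 6 hr at 37C, dosed with compound, then stimulated with 1 nM E2 (final) for 16 hr; beta-lactamase reporter read by B/G FRET fluorescence after 2 hr substrate loading.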

[5] = qHTS assay to identify small molecule agonists of the androgen receptor (AR) signaling pathway in the presence of an antagonist - cell viability counter screen (AID 1259379; active means well fitted curve in the direction sought with a large enough effect in the repeat runs; an effect the other way counts as inactive or inconclusive;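 further: MDA-kb2 human breast cancer cells carrying an MMTV luciferase reporter; series mostly up to about 92 µM; nearly all actives have a fitted effect of over 25% in size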)
Procedure, shortened: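 Fluorescence from CellTiter-Fluor, added after 15 hr and read 1 hr later, gave cell viability. Cells were MDA-kb2 exposed to compounds (15 concentrations) in the presence of 3.0uM nilutamide at 37C, 0% CO2.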

[6] = qHTS assay to identify small molecule agonists of the estrogen receptor beta (ER-beta) signaling pathway - cell viability counter screen (AID 1259380; active means well fitted curve in the direction sought with a large enough effect in the repeat runs; an effect the other way counts as inactive or inconclusive; further: nearly all actives have a fitted effect of over 30% in size)
Procedure, shortened: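 Same-well viability counter screen. Cells: ER-beta-UAS-bla HEK293T, plated 6 hr before compound, in 2% charcoal-stripped FBS. Compound exposure 16 hr, 37C; viability by CellTiter-Glo luminescence after 30 min at room temperature.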

[7] = qHTS assay to identify small molecule antagonists of the estrogen receptor beta (ER-beta) signaling pathway - cell viability counter screen (AID 1259382; active means well fitted curve in the direction sought with a large enough effect in the repeat runs; an effect the other way counts as inactive or inconclusive; further: series mostly up to about 92 µM; nearly all actives have a fitted effect of over 55% in size)
Procedure, shortened: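 Following a 6 hr plating period, HEK293T cells carrying a UAS-driven beta-lactamase reporter under ER-beta control received compounds and 1nM E2 (final). After 16 hr at 37C and 2 hr substrate loading, CellTiter-Glo luminescence indicated viability.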

[8] = target: Estrogen receptor (Homo sapiens) (UniProt P03372); test: qHTS assay to identify small molecule agonists of the estrogen receptor alpha (ER-alpha) signaling pathway in the presence of an antagonist (AID 1259383); further: top concentration of the series differs between compounds; nearly all actives have a fitted effect of over 15% in size
Chain of Estrogen receptor (Homo sapiens) (P03372 whole entry, looked up): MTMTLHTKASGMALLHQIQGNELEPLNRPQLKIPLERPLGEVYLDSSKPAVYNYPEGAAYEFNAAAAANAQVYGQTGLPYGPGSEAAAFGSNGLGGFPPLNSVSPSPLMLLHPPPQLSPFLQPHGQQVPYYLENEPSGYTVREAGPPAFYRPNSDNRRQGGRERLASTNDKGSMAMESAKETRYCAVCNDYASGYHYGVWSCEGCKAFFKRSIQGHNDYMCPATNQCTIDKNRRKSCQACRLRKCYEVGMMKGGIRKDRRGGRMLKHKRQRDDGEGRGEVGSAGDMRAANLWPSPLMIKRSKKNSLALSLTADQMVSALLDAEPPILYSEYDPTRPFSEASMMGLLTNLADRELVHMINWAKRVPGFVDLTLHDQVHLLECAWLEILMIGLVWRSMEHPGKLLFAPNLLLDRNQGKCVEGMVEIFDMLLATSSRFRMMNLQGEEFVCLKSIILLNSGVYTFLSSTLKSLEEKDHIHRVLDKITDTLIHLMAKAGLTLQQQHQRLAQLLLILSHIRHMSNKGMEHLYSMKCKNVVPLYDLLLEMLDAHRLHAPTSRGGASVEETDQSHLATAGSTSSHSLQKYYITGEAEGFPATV
Procedure, shortened: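 Cells are hormone-deprived for 5 days (charcoal-stripped FBS, no phenol red), plated for 24hr, spiked with 10.0nM ICI-182,780, then dosed at 15 concentrations. After 22hr at 37C, ONE-Glo luminescence reports ERE-luciferase activity.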

[9] = qHTS assay to identify small molecule agonists or antagonists of the thyroid stimulating hormone receptor (TSHR) signaling pathway - wild type cell line counter screen (AID 1259384)
Procedure, shortened: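 Wild-type HEK293 cells were plated 18 h at 37 C/5% CO2, pin-dosed with compound plus Ro20-1724 medium, held 30 min at room temperature, then given cAMP-d2 and anti-cAMP-cryptate; fluorescence was read after 1 h. Fifteen concentrations, triplicate.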

[10] = target: Thyrotropin receptor (Homo sapiens) (UniProt P16473); test: qHTS assay to identify small molecule antagonists of the thyroid stimulating hormone receptor (TSHR) signaling pathway (AID 1259385); further: nearly all actives have a fitted effect of over 20% in size
Chain of Thyrotropin receptor (Homo sapiens) (P16473 whole entry, looked up): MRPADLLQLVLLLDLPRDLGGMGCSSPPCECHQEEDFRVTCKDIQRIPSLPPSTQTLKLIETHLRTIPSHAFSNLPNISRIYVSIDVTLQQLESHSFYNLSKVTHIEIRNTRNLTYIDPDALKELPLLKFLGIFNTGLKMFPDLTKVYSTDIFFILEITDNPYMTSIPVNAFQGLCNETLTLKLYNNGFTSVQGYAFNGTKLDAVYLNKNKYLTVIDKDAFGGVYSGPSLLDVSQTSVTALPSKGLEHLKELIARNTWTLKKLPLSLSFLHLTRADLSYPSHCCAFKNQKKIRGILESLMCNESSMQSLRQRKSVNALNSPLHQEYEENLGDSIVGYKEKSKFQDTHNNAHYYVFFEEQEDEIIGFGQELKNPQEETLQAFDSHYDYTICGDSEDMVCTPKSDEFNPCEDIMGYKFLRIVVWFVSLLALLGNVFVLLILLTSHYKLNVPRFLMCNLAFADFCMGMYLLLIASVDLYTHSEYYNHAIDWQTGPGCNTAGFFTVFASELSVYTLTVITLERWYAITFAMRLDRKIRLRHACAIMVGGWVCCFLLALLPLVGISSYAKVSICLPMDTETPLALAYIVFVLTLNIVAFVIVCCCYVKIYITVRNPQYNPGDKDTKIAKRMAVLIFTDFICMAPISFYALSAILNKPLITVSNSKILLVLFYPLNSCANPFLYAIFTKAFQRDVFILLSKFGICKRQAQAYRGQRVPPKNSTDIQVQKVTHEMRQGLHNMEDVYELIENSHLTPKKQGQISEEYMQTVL
Procedure, shortened: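 TSHR-HEK293 cells were plated and held 18 h at 37C/5% CO2, then given compound plus Ro20-1724 and stimulated with TSH at 1.5 ng/mL final. After 30 min at room temperature, cAMP was detected with cAMP-d2/anti-cAMP-cryptate (1 h) by fluorescence.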

[11] = qHTS assay to identify small molecule agonists of the estrogen receptor alpha (ER-alpha) signaling pathway in the presence of an antagonist - cell viability counter screen (AID 1259386; active means well fitted curve in the direction sought with a large enough effect in the repeat runs; an effect the other way counts as inactive or inconclusive;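 further: series mostly up to about 92 µM; cells exposed to compounds for 22 h at 37 °C before the viability read; nearly all actives have a fitted effect of over 30% in size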)
Procedure, shortened: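 Cells are starved of estrogens for 5 days in charcoal-stripped serum, seeded for 24hr and co-treated with ICI-182,780 (10.0nM final) and test compounds. After 22hr at 37C, viability is read as CellTiter-Fluor fluorescence.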

[12] = target: Progesterone receptor (Homo sapiens) (UniProt P06401); test: qHTS assay to identify small molecule agonists of the progesterone receptor (PR) signaling pathway (AID 1346784); further: nearly all actives have a fitted effect of over 30% in size
Chain of Progesterone receptor (Homo sapiens) (P06401 whole entry, looked up): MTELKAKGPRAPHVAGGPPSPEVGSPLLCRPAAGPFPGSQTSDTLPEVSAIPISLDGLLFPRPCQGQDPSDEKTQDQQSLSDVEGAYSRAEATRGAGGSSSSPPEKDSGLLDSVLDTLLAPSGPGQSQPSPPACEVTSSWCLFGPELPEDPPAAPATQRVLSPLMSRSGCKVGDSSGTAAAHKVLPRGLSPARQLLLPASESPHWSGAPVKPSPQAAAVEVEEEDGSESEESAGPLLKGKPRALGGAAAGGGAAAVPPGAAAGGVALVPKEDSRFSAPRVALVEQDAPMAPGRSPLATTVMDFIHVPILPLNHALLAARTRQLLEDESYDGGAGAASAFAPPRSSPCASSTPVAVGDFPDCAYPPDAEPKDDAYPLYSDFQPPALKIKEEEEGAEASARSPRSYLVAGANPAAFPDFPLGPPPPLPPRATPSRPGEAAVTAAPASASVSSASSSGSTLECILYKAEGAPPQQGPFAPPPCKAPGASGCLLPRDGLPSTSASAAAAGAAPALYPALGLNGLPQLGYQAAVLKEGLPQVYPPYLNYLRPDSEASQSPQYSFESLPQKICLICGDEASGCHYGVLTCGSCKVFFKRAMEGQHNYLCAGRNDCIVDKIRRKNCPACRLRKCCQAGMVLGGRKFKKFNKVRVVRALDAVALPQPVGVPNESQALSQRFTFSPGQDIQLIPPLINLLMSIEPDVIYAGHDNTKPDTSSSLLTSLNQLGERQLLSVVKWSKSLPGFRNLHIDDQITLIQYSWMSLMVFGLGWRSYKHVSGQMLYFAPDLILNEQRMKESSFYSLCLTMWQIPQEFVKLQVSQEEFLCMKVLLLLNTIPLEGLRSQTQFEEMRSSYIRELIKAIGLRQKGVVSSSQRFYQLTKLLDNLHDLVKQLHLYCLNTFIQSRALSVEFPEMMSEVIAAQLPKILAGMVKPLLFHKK
Procedure, shortened: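 PR-UAS-bla HEK 293T cells carrying a UAS-driven beta-lactamase reporter were seeded in medium with 2% charcoal-stripped FBS, preincubated 6 hr at 37C, then exposed to compounds in DMSO for 16 hr; agonism was read by LiveBLAzer B/G FRET fluorescence.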

[13] = target: Progesterone receptor (Homo sapiens) (UniProt P06401); test: qHTS assay to identify small molecule antagonists of the progesterone receptor (PR) signaling pathway (AID 1346795; active means well fitted inhibition curve with a large enough effect in the signal ratio in the repeat runs, not every such curve was filed as active; the % refers to the signal ratio)
Procedure, shortened: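 PR-UAS-bla HEK293T cells carrying a UAS-driven beta-lactamase reporter were plated in medium with 2% charcoal-stripped FBS and rested 6 hr at 37C. Compounds were added with 1 nM R5020 (final) for 16 hr, then FRET substrate loaded 2 hr at room temperature.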

[14] = qHTS assay to identify small molecule antagonists of the progesterone receptor (PR) signaling pathway - cell viability counter screen (AID 1346798; active means well fitted curve in the direction sought with a large enough effect in the repeat runs; an effect the other way counts as inactive or inconclusive; further: series mostly up to about 92 µM; nearly all actives have a fitted effect of over 50% in size)
Procedure, shortened: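 PR-UAS-bla HEK293T cells in medium with 2% charcoal-stripped FBS were treated with compounds plus R5020 for 16 hr at 37C. Cell viability was then read by CellTiter-Glo luminescence after 30 min at room temperature in the same wells.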

[15] = qHTS assay to identify small molecule agonists of the progesterone receptor (PR) signaling pathway - cell viability counter screen (AID 1346799); further: nearly all actives have a fitted effect of over 45% in size
Procedure, shortened: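 PR-UAS-bla HEK293T cells, 3,000 per well in medium with 2% charcoal-stripped FBS, were preincubated 6 hr at 37C, then exposed to compounds for 16 hr; viability was read as CellTiter-Glo luminescence after 30 min at room temperature.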

[16] = qHTS assay to identify small molecule antagonists of the TGF-beta/Smad signaling pathway - cell viability counter screen (AID 1346824; active means well fitted curve in the direction sought with a large enough effect in the repeat runs; an effect the other way counts as inactive or inconclusive; further: nearly all actives have a fitted effect of over 50% in size)
Procedure, shortened: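 SBE-bla HEK 293T cells were plated overnight at 37 C, then given compounds in DMSO plus TGF-beta1 (added as 0.25 ng/mL solution) for 5 hr. After the bla read, CellTiter-Glo was added to the same wells and luminescence read after 30 min at room temperature.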

[17] = qHTS assay to identify small molecule agonists of the TGF-beta/Smad signaling pathway - cell viability counter screen (AID 1346829; active means well fitted curve in the direction sought with a large enough effect in the repeat runs; an effect the other way counts as inactive or inconclusive; further: top concentration of the series differs between compounds; nearly all actives have a fitted effect of over 45% in size)
Procedure, shortened: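 Compound-treated SBE-bla HEK 293T cells (5 hr, 37 C) were assessed for viability with CellTiter-Glo in parallel with the reporter read.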

[18] = qHTS assay to identify small molecule agonists of the TGF-beta/Smad signaling pathway (AID 1346859; active means well fitted activation curve with a large enough effect in the signal ratio in the repeat runs, not every such curve was filed as active; the % refers to the signal ratio; further: series mostly up to about 77 µM)
Procedure, shortened: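 HEK 293T cells stably carrying a beta-lactamase reporter driven by the Smad binding element were seeded overnight, exposed to DMSO-dissolved compounds for 5 hr at 37 C, 5% CO2, then loaded with FRET substrate for 2 hr at room temperature.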

[19] = target: Thyrotropin-releasing hormone receptor (Homo sapiens) (UniProt P34981); test: qHTS assay to identify small molecule antagonists of the thyrotropin-releasing hormone receptor (TRHR) signaling pathway (AID 1346877; active means well fitted inhibition curve with a large enough effect in the repeat runs, not every such curve was filed as active; further: series mostly up to about 51 µM)
Chain of Thyrotropin-releasing hormone receptor (Homo sapiens) (P34981 whole entry, looked up): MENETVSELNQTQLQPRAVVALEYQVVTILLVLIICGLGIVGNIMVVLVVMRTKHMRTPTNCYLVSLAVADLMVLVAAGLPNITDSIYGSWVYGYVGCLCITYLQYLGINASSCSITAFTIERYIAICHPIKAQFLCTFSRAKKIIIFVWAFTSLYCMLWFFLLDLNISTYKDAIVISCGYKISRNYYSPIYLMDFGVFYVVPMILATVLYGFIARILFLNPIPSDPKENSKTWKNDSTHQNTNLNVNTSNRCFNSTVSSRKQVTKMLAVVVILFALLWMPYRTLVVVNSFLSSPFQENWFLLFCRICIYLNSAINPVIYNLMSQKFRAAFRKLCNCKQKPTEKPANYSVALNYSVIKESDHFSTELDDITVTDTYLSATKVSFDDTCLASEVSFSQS
Procedure, shortened: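 Cells (TRHR-HEK293) are plated and kept 18 h at 37 °C/5% CO2. A calcium-sensitive dye is added for 2 h, compound follows for 5 min at room temperature, and TRH is then given at 1 nM final.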

[20] = target: Androgen receptor (Homo sapiens) (UniProt P10275); test: qHTS assay to identify small molecule agonists of the androgen receptor (AR) signaling pathway in the presence of an antagonist (AID 1259381); further: nearly all actives have a fitted effect of over 15% in size
Chain of Androgen receptor (Homo sapiens) (P10275 whole entry, looked up): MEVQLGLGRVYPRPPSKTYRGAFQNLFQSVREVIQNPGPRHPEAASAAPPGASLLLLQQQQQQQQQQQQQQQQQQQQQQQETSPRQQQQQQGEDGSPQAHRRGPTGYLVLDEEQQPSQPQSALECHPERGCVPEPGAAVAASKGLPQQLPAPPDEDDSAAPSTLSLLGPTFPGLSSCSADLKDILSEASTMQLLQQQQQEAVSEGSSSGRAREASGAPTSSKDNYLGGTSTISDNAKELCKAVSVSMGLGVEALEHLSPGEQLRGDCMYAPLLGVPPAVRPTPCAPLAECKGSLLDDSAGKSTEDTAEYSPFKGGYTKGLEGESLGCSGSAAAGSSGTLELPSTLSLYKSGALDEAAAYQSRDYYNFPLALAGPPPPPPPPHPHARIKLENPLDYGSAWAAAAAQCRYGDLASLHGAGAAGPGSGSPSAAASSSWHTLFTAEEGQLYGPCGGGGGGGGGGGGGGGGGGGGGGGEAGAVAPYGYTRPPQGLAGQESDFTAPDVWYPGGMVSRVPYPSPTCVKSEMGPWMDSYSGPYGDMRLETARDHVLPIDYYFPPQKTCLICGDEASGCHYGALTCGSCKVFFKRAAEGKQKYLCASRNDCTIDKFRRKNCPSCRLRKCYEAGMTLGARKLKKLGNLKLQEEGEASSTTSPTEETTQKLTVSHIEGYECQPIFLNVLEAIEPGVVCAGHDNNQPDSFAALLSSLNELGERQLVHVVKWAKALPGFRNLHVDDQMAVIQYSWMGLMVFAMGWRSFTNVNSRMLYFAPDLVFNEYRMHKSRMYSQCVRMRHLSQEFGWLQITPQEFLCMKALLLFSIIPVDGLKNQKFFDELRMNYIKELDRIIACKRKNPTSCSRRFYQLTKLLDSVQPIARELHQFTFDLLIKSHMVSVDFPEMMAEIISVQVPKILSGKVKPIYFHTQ
Procedure, shortened: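 Cells are MDA-kb2 (human breast carcinoma, MMTV-luc, AR/GR responsive). Nilutamide is present at 3.0uM final throughout; compounds are added at 15 concentrations and incubated 16hr at 37C before ONE-Glo luminescence detection.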
On the % scale 0 is the no-effect control and ±100 the full control effect.

COCCOC(=O)CC#N
inactive: Potency [1] | Potency [2] | outcome [3] | Potency [4] | Potency [5] | Potency [6] | Potency [7] | Potency [8] | outcome [9] | Potency [10] | outcome [11] | Potency [12] | Potency [13] | Potency [14] | Potency [15] | outcome [16] | outcome [17] | outcome [18] | outcome [19]

CSc1ccc(C=O)cc1
inactive: Potency [1] | Potency [2] | outcome [3] | Potency [4] | Potency [5] | Potency [6] | Potency [7] | outcome [9] | Potency [10] | outcome [11] | Potency [12] | Potency [13] | Potency [14] | Potency [15] | outcome [16] | outcome [17] | outcome [18]

CCCOCC(C)OCC(C)O (stereo not given)
inactive: Potency [1] | Potency [2] | outcome [3] | Potency [4] | Potency [5] | Potency [6] | Potency [20] | outcome [9] | Potency [10] | outcome [11] | Potency [12] | Potency [13] | Potency [14] | Potency [15] | outcome [16] | outcome [17] | outcome [18] | outcome [19]

CC(C)[N+](C)(C)CC(O)COc1cccc2ccccc12 (stereo not given)
inactive: Potency [1] | Potency [2] | outcome [3] | Potency [4] | Potency [5] | Potency [6] | Potency [7] | Potency [8] | outcome [9] | Potency [10] | outcome [11] | Potency [12] | Potency [13] | Potency [15] | outcome [16] | outcome [17] | outcome [18] | outcome [19]

C=C(C)C(=O)OCCCCCCCCCCCCCCCCCC
inactive: activity change [1] -0.0741% [at 18.9 µM, hits give high values] | activity change, negative = inhibition [2] 6.62% [at 19 µM] | activation [3] 0.356% [at 19 µM] | activity, negative = inhibition [4] -0.254% [at 19 µM] | activity change, negative = cytotoxicity [5] 0.335% [at 19 µM] | activity change, negative = cytotoxicity [6] -0.0598% [at 19 µM] | activity change, negative = cytotoxicity [7] 13.7% [at 19 µM] | activation [8] 0.0113% [at 19 µM] | cAMP activity change [9] -1.57% [at 18.9 µM] | activity change, negative = inhibition [10] 0.559% [at 19 µM] | activity change, negative = cytotoxicity [11] -3.47% [at 19 µM] | activation [12] 1.29% [at 19 µM] | activity change, negative = inhibition [13] -2.15% [at 18.9 µM] | activity change, negative = cytotoxicity [14] 16.4% [at 18.9 µM] | activity change, negative = cytotoxicity [15] 3.91% [at 19 µM] | activity change, negative = cytotoxicity [17] 16.7% [at 15.8 µM] | activation [18] 6.67% [at 15.8 µM] | activity, negative = inhibition [19] -4.03% [at 10.5 µM]

NC(N)=NS(=O)(=O)c1ccc(N)cc1
inactive: Potency [1] | Potency [2] | outcome [3] | Potency [4] | Potency [5] | Potency [6] | Potency [20] | Potency [8] | outcome [9] | Potency [10] | outcome [11] | Potency [12] | Potency [13] | Potency [14] | Potency [15] | outcome [17] | outcome [18]

Oc1cc(O)c2c(c1)O[C@H](c1ccc(O)c(O)c1)[C@H](O)C2
inactive: Potency [1] | Potency [2] | outcome [3] | Potency [4] | Potency [5] | Potency [6] | Potency [7] | Potency [8] | outcome [9] | Potency [10] | outcome [11] | Potency [12] | Potency [13] | Potency [14] | Potency [15] | outcome [16] | outcome [17] | outcome [18]
